From PubChem
Only some compounds are listed: those with a hit (about 1.5% of all), similar ones and a draw of the others.
MEX-5 binding: MEX-5 zinc finger RNA-binding disruptors – biochemical, C. elegans, fluorescence polarization, MLPCN library, primary screen | hit rate 0.38% among 300,000 | AID 1832, 2009 | MEX-5/FITC-TCR2 RNA binding; stronger effect = lower value | Zinc finger protein mex-5 (Caenorhabditis elegans), Q9XUB2 | activity score (negative = inhibition of binding), % at 10 µM;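 active = inhibition past about -25% in most replicates, and total fluorescence under double the plate's negative control median, limit read from the data; inconclusive = replicates evenly split on the limit, or fluorescence at least double controls; inactive = too little inhibition in most replicates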
Target sequence (Q9XUB2 whole entry, looked up): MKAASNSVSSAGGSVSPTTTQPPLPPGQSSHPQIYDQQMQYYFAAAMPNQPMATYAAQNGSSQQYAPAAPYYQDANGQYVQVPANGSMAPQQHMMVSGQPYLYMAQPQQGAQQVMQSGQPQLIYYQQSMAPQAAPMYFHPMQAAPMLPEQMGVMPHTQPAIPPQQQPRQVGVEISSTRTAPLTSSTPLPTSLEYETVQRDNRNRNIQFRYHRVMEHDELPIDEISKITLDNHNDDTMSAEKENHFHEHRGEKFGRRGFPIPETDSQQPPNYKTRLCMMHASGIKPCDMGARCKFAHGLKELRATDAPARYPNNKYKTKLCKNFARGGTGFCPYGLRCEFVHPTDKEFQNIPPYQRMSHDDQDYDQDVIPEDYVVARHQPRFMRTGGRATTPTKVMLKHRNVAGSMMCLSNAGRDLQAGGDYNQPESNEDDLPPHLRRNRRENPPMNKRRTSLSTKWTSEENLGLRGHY
Bcl-xL primary: inhibitors of human Bcl-xL, primary screen, biochemical, fluorescence polarization, HTS; AID 2129, 2009; hit rate 0.7% among 320,000; inhibition, % at 10.9 µM; GST-Bcl-xL / FITC-Bim BH3 peptide fluorescence polarization;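 active = inhibition above the mean of all tested compounds plus 3 SD, cutoff set per campaign, cut at about 30% in these data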;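 note: inhibitors lower millipolarization by displacing the labeled peptide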
Target sequence (Q07817 whole entry, looked up): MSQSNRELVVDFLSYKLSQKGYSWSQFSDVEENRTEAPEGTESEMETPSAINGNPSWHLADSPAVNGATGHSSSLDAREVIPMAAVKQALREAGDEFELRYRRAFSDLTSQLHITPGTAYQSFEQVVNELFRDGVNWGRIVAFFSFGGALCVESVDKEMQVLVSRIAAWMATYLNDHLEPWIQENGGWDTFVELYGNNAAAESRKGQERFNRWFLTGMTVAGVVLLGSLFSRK
MCL1-BIM inh: inhibitors of MCL1 binding to BIM-BH3, primary screen, biochemical, fluorescence polarization | GST-MCL1 / FITC-Bim-BH3 fluorescence polarization | Induced myeloid leukemia cell differentiation protein Mcl-1 (Homo sapiens), Q07820 | inhibition, % at 10.9 µM | hit rate 0.68% among 320,000;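 active = inhibition above the mean inhibition of all tested compounds plus 3 SD, set per campaign, cut at about 40% in these data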;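 note: higher means more loss of mP so more displacement of Bim peptide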
EBV gp42 inh: Epstein-Barr virus gp42 inhibitors, primary screen, biochemical, uHTS, fluorescence polarization | inhibition, % (tested at 21.74 µM) | Fluorescence polarization binding assay, mP read-out | Glycoprotein 42 (Epstein-Barr virus (strain AG876)), Q1HVG2 | hit rate 0.42% among 220,000; in the data active = inhibition above about 50%
E coli Lon inh: inhibitors of E. coli Lon protease, primary screen, biochemical, fluorescence polarization. P0A9M0. purified E. coli Lon protease. inhibition, % at 7.94 µM. hit rate 0.42% among 360,000. AID 602123, 2011; in the data active = inhibition above about 13%, passing the limit was not always enough
GLD-1 RNA inh: GLD-1/TGE RNA complex disruptors, primary screen, biochemical, fluorescence polarization. hit rate 0.44% among 320,000. inhibition, % at 5.96 µM. purified GLD-1 + fluorescein TGE RNA;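 active = percent inhibition above a per-plate cutoff, the plate mean of test compounds plus 3 SD, cut at about 30% in these data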
Bcl-xL conf: Bcl-xL inhibitors blocking Bim BH3 binding, confirmation, counter-screen for MCL1 inhibitor project, biochemical, fluorescence polarization; hit rate 54% among 1,700; GST-Bcl-xL / FITC-Bim BH3 peptide FP binding; shares compounds with MCL1-BIM inh; inhibition, % at 10.9 µM;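 active = inhibition above a cutoff equal to the mean inhibition of all tested compounds plus 3 SD, cut at about 30% in these data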
MCL1 BIM confirm: inhibitors of MCL1 binding to BIM-BH3, confirmation, biochemical, fluorescence polarization, triplicate; shares compounds with MCL1-BIM inh; GST-MCL1 / FITC-Bim-BH3 fluorescence polarization; inhibition, % at 10.9 µM; hit rate 61% among 1,700; AID 2168, 2009;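 active = inhibition above the average of all tested compounds plus 3 SD, cut at about 40% in these data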
Large screens that a line does not name were inactive (follow-up assays come after a bar, where shown).

CCc1ccc[n+](-c2nc3ccccc3nc2C(=C=[N-])C#N)c1	Bcl-xL primary 87.7, MCL1-BIM inh 84.2, GLD-1 RNA inh 50.2 | Bcl-xL conf inactive | MCL1 BIM confirm inactive
COc1ccc(S(=O)(=O)c2c(N)n(Cc3ccco3)c3nc4ccccc4nc23)cc1	Bcl-xL primary 101, MCL1-BIM inh 105, EBV gp42 inh 50, GLD-1 RNA inh 117 | Bcl-xL conf inactive | MCL1 BIM confirm inactive
O=C1/C(=C/C=C/c2ccco2)SC(=S)N1NS(=O)(=O)c1ccccc1	Bcl-xL primary 67, MCL1-BIM inh 83 (no result: MEX-5 binding) | Bcl-xL conf 45 | MCL1 BIM confirm 73
CCOC(=O)N1CCN(Cc2ccccc2Cl)CC1	GLD-1 RNA inh 87.2 (no result: MEX-5 binding)
Cc1cccc(C(=O)NCC(=O)N2CCN(S(=O)(=O)c3ccc4c(c3)OCCO4)CC2)c1	none (no result: MEX-5 binding, EBV gp42 inh)
O=C1CC(/C=C/c2ccco2)=Nc2ccccc2N1	Bcl-xL primary 50, MCL1-BIM inh 60 | Bcl-xL conf 32 | MCL1 BIM confirm 45
CCOC(=O)C1=C(COC(=O)CNC(=O)c2ccc(Cl)cc2Cl)NC(=O)NC1C (configuration not stated)	none (no result: EBV gp42 inh)
CCOC(=O)C1=C[C@@H](CC)N(S(=O)(=O)c2ccc(C)cc2)[C@H]1c1cccs1	none (no result: MEX-5 binding, Bcl-xL primary, MCL1-BIM inh, EBV gp42 inh, GLD-1 RNA inh)
Cc1ccccc1-c1nn[nH]n1	none
Cc1cccc(NC(=O)CNC(=O)c2cccc(-n3cccc3)c2)c1C	MCL1-BIM inh 49 (no result: EBV gp42 inh) | Bcl-xL conf inactive | MCL1 BIM confirm 57
CCCCC1(C)OC(=O)C(=Cc2ccc(N(CC)CC)cc2)C(=O)O1 (configuration not stated)	MEX-5 binding inconclusive, EBV gp42 inh 75
COc1ccc2c(c1OC)C(=O)OC2N1C(=O)CC[C@H]1C(=O)Nc1ccc2c(c1)OCO2 (some centres not stated)	none (no result: EBV gp42 inh)
Cn1c(=O)[nH]c2cc(Cl)cnc21	MEX-5 binding -32, Bcl-xL primary 65, MCL1-BIM inh 73, EBV gp42 inh 63, GLD-1 RNA inh 44 | Bcl-xL conf 59 | MCL1 BIM confirm 69
COc1cc(/C=C2\SC(=S)N(c3cccnc3)C2=O)ccc1O	MCL1-BIM inh 59.8 | Bcl-xL conf inactive | MCL1 BIM confirm 44.3
Cc1nnsc1C(=O)N/N=C/c1ccc2ccccc2c1O	Bcl-xL primary 75, MCL1-BIM inh 84
O=C(CCN1C(=O)/C(=C\c2ccco2)SC1=S)Nc1ccc(C(=O)O)c(O)c1	MEX-5 binding inconclusive, Bcl-xL primary 31.5, MCL1-BIM inh 64.1 (no result: EBV gp42 inh) | Bcl-xL conf inactive | MCL1 BIM confirm inactive
COc1cccc(NC(=O)C(=O)NCCC2CCCCN2S(=O)(=O)c2ccccc2)c1 (configuration not stated)	none (no result: EBV gp42 inh)
COc1ccc(OC)c(NC(=O)C2CCN(S(=O)(=O)c3c(C)noc3C)CC2)c1	GLD-1 RNA inh 63
O=C(CSc1n[nH]c(=O)[nH]c1=O)Nc1cccc(S(=O)(=O)N2CCOCC2)c1	none
C/C(=C\c1ccc2c(c1)OCO2)C1Nc2cccc3cccc(c23)N1	none (no result: MEX-5 binding, EBV gp42 inh)
OCCCc1nc2n(n1)C(c1cccs1)C=C(c1ccccc1)N2 (configuration not stated)	MEX-5 binding inconclusive, Bcl-xL primary 177, MCL1-BIM inh active, EBV gp42 inh 142, GLD-1 RNA inh 154 (no result: E coli Lon inh)
NS(=O)(=O)c1ccc(CNC(=O)Cn2nc(C(F)F)cc2C(F)F)cc1	none (no result: MEX-5 binding, EBV gp42 inh)
CC(CS(=O)(=O)c1cccc2cccnc12)N1CCCCC1 (configuration not stated)	Bcl-xL primary 61.6, MCL1-BIM inh 65.0, GLD-1 RNA inh 39.6 | Bcl-xL conf 33.5 | MCL1 BIM confirm 42.3
COc1cccc2c(=O)c3cccc(N)c3[nH]c12	Bcl-xL primary 62.6, MCL1-BIM inh 86.9 | Bcl-xL conf 44.0 | MCL1 BIM confirm 42.1
CC1CCCCC12NC(=O)N(CC(=O)N1CCN(Cc3ccc(C#N)cc3)CC1)C2=O (configuration not stated)	none (no result: MEX-5 binding, EBV gp42 inh)
CC(=O)NNc1nc(-c2ccccc2)c2cc(Cl)ccc2n1	none (no result: MEX-5 binding, Bcl-xL primary, MCL1-BIM inh, EBV gp42 inh, GLD-1 RNA inh)
O=C(CCN1C(=O)/C(=C/c2ccco2)SC1=S)Nc1ccc(C(=O)O)c(O)c1	MCL1-BIM inh 65.1 (no result: EBV gp42 inh) | Bcl-xL conf 31.7 | MCL1 BIM confirm 54.4
O=C(COC(=O)c1ccc2ncsc2c1)Nc1cc([N+](=O)[O-])ccc1Cl	MCL1-BIM inh 42.2 (no result: MEX-5 binding, EBV gp42 inh) | Bcl-xL conf inactive | MCL1 BIM confirm inactive
CCCSCC(=O)Nc1ncc2c(n1)-c1ccccc1CC2	Bcl-xL primary 66, MCL1-BIM inh 62, EBV gp42 inh 60 | Bcl-xL conf 71 | MCL1 BIM confirm 90
CN(C)/C=N/n1cnc2ccccc2c1=O	Bcl-xL primary 34.2
CNC(=O)c1ccc(NC(=O)Nc2ccccc2)cc1	none (no result: EBV gp42 inh)
COc1ccc2ccccc2c1-c1csc(N)n1	none (no result: EBV gp42 inh)
CC1(C(=O)NCc2ccccc2)Cc2c(-c3ccc4c(c3)OCO4)ccnc2O1 (configuration not stated)	none (no result: MEX-5 binding, Bcl-xL primary, MCL1-BIM inh, EBV gp42 inh, GLD-1 RNA inh)
CCCCn1c(N)c(N(CCOC)C(=O)c2cc(S(=O)(=O)N3CCOCC3)ccc2Cl)c(=O)[nH]c1=O	none (no result: MEX-5 binding, Bcl-xL primary, MCL1-BIM inh, EBV gp42 inh, GLD-1 RNA inh)
Cc1cc(C)c2cc3c(ccn3C3OC[C@H](O)[C@H](O)[C@H]3O)cc2n1 (some centres not stated)	Bcl-xL primary 88.3, MCL1-BIM inh 100.4, EBV gp42 inh 94.1 | Bcl-xL conf 71.5 | MCL1 BIM confirm 86.2
CCCCn1c(-c2ccccc2C)nc2cc3[nH]c(=O)c(C(C)C)nc3cc21	Bcl-xL primary 30 (no result: EBV gp42 inh)
CC(C)CC(=O)Nc1ccc(C(=O)COC(=O)C2CC(=O)N(Cc3ccccc3)C2)cc1 (configuration not stated)	none (no result: MEX-5 binding, EBV gp42 inh)
CN1C(=O)c2ccccc2C(C(=O)O)C1c1cccc(Cl)c1 (configuration not stated)	none
